Sampled rows, rich in hits. Any-hit rate of the full collection: about 22%.
Pf growth 96h: P. falciparum growth inhibition at 96 hour, primary screen for plastid delayed-death inhibitors; P. falciparum luciferase reporter growth, 96 h; Potency, µM (doses to about 28.7 µM), usual class: inhibitors; 320,000 tested, 6.9% active; AID 504834
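Delayed-death screen, second-generation endpoint: infected erythrocytes, 2% hematocrit, 0.05% parasitemia final; 96 hours at 37 C, 5% CO2; luciferase detection reagent; luminescence decrease equals reduced growth.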
Shiga inhibitor: inhibitors of Shiga toxin in Vero cells; Vero cells, Shiga toxin protein synthesis inhibition reporter; inhibition, % at 38.7 µM; 290,000 tested, 9.2% active; AID 2315; in the data active means inhibition mostly above about 28%, no sharp cut-off; inactive means mostly below about 43%
Cycloheximide cs: counter-screen hit for Shiga toxin inhibitors, cycloheximide. max response, %. 300,000 tested, 12% active. cell reporter, cycloheximide protein synthesis inhibition counterscreen; in the data active means max response mostly above about 13%, no sharp cut-off; inactive means mostly below about 14%; further: read at 38.3 µM for the half of the compounds with a filed dose
LmPK inh: blocks Leishmania mexicana pyruvate kinase activity; Potency, µM (doses to about 57.5 µM), most hits filed as inhibitors; Q27686; purified LmPK, Kinase-Glo ATP luminescence, 1 h; 290,000 tested, 0.37% active
Target sequence (Q27686 whole entry, looked up): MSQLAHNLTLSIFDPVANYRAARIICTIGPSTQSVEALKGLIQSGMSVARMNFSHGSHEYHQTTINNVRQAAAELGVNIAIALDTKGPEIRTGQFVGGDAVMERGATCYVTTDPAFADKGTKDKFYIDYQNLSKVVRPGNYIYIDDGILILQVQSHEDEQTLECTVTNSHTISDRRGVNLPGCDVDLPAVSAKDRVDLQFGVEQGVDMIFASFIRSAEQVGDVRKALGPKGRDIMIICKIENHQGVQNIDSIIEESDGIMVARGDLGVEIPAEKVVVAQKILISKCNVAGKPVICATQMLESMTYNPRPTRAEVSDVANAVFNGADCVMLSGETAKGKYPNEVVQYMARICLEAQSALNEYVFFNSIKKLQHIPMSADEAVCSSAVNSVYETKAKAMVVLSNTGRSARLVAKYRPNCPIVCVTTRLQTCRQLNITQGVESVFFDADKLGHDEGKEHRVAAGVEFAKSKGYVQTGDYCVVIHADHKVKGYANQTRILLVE
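Purified LmPK (0.1 nM) converted ADP (0.1 mM) to ATP with PEP (0.5 mM) in imidazole buffer pH 7.2 with KCl and MgCl2, 1 h at room temperature. ATP was read by Kinase-Glo luminescence; data normalized to uninhibited and no-enzyme controls.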
Pf growth 48h: inhibits P. falciparum growth in the first generation, 48 h. 310,000 tested, 5.9% active. Potency, µM (doses to about 28.7 µM), hits mostly inhibitors. P. falciparum luciferase growth in erythrocytes, 48 h
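Growth was read as firefly luciferase luminescence after a 48 h, 37 C, 5% CO2 exposure of compounds to reporter-bearing P. falciparum cultures (0.1% parasitemia, 2% hematocrit final) in Albumax-supplemented RPMI 1640.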
Of the large screens only hits and unclear results are named; the others gave an inactive call; ! = not confirmed by another sample. Unless noted, the call rests on the fitted dose curve; in most records, active means well fitted inhibition curve with a large enough effect; inconclusive means small, poorly fitted or top-dose-only effect, or another doubt; inactive means no such curve, though single readings can be large or run the other way.

CC(C)Oc1ccc(N2C(=O)c3ccccc3C2=O)cc1	Cycloheximide cs 17.6 (no result: Pf growth 48h)
O=S(=O)(c1cccs1)N1CCC2(CC1)OCCN2S(=O)(=O)c1ccccc1	Pf growth 96h inconclusive (no result: Shiga inhibitor, Cycloheximide cs, LmPK inh)
COc1nccnc1NS(=O)(=O)c1ccc(NCc2cc(Br)ccc2O)cc1	Shiga inhibitor 57.1, Cycloheximide cs 37.1, Pf growth 48h inconclusive
Clc1ccccc1CSc1nnc(-c2ccncc2)o1	Shiga inhibitor 54, Cycloheximide cs 47
CCN(CC)C(=O)NCc1c(C)cc(C)cc1C	none
COC(=O)c1nc(NC(=S)NC(=O)c2cccs2)sc1C	Pf growth 96h inconclusive, Shiga inhibitor 51.1, Cycloheximide cs 22.8
Cn1nc(C(=O)OCC(=O)Nc2ccccc2[N+](=O)[O-])c2ccccc2c1=O	Pf growth 96h inconclusive (no result: Shiga inhibitor, Cycloheximide cs, LmPK inh)
C=CC(=O)NCCCc1cc(C(C)(C)C)c(O)c(C(C)(C)C)c1	Pf growth 48h 11.7µM
O=C(NCc1cccnc1)C12CC3CC(CC(Cl)(C3)C1)C2	Pf growth 96h inconclusive, Shiga inhibitor 16.0, Pf growth 48h inconclusive
O=C(Nc1ccccc1)C(O)C(O)C(=O)Nc1ccccc1 (centres undefined)	none
CCOc1ccc2nc(SCC)[nH]c2c1	Shiga inhibitor 125.4, Cycloheximide cs 53.5
Cc1cc(N/C=C/C(=O)c2cccs2)ccc1F	Shiga inhibitor 97, Cycloheximide cs 29, LmPK inh inconclusive
Cc1nc(N/N=C/c2cccc(F)c2)cc(N2CCOCC2)n1	Pf growth 96h 9.3µM, Pf growth 48h inconclusive
COC(=O)c1ccccc1NC(=O)COc1ccc(S(=O)(=O)NC(C)C)cc1	Pf growth 48h inconclusive
O=C(C#Cc1ccccc1)Nc1ccc(F)cc1	Pf growth 96h inconclusive, Shiga inhibitor 32.4, Cycloheximide cs 34.3, Pf growth 48h inconclusive
O=C(NCCc1ccco1)C(=O)NCC1OCCCN1S(=O)(=O)c1cc(F)ccc1F (centres undefined)	none
CS(=O)(=O)Nc1ccccc1C(=O)NCCSc1ccccc1	Pf growth 96h inconclusive
COc1cc(OC)c2c(-c3ccccc3)cc(=O)oc2c1C(CCN1CCOCC1)c1ccc(N(C)C)cc1 (centres undefined)	none (no result: Pf growth 96h, LmPK inh, Pf growth 48h)
O=C(c1cccc(C(F)(F)F)c1)N1CCOC12CCN(c1ncc(C(F)(F)F)cc1Cl)CC2	Pf growth 96h inconclusive, Pf growth 48h inconclusive
Nc1ccccc1-n1cccc1	Cycloheximide cs 13.3
COCCn1c(SCc2cnc(-c3ccccc3)s2)nnc1-c1ccncc1	Pf growth 96h 9.28µM, Pf growth 48h inconclusive
CCCCCCCCCCCCCC(=O)OC(C)C	none (no result: Shiga inhibitor, Cycloheximide cs, LmPK inh)
Cc1cc(C)cc(Oc2coc3cc(OC(=O)c4cccs4)ccc3c2=O)c1	none
C/C(=N\Nc1ccc(Cl)c(C(=O)O)c1)c1ccc(Br)s1	Shiga inhibitor 152.8, Cycloheximide cs 59.4 (no result: Pf growth 48h)
CCC/C=N/Nc1nc2ccccc2s1	Pf growth 96h 2.62µM, Shiga inhibitor 107.7, Cycloheximide cs 34.6
C/C(=N\NC(=O)CSc1nc2ccccc2o1)c1cccc(O)c1	none
CCC1CCCCN1C(=O)C(=O)c1cn(CC(=O)N(CC)CC)c2ccccc12 (centres undefined)	Pf growth 96h 10µM
CC1CCc2c(sc(NC(=O)Cc3ccccc3)c2C(=O)Nc2ccc(Cl)cc2)C1 (centres undefined)	none (no result: Pf growth 96h, LmPK inh, Pf growth 48h)
COCCNC(=O)C(c1ccccc1)N(Cc1cccs1)C(=O)Cn1nnc2ccccc21 (centres undefined)	none
COCCn1c(C)cc(C(=O)COC(=O)c2ccc[nH]c2=O)c1C	none
COC(=O)c1cccc(C(=O)Nc2ccc(C)cc2)n1	Pf growth 96h inconclusive, Shiga inhibitor 80, Cycloheximide cs 45
COc1cc(CCCN2C(N)=NC[C@@H]2c2ccccc2)cc(OC)c1OC	Pf growth 96h inconclusive, Pf growth 48h 12µM
COc1ccc(-c2cc(C(=O)NN)n(-c3ccccc3)n2)cc1	Pf growth 96h inconclusive, Shiga inhibitor 78, Cycloheximide cs 25
CN[C@@H](CCCN=C(N)N)C(=O)N[C@@H](CCCCN)C(=O)N1CCC[C@H]1C(=O)N[C@@H](Cc1c[nH]c2ccccc12)C(=O)N[C@H](C(=O)N[C@H](CC(C)C)C(=O)O)C(C)(C)C	none (no result: Pf growth 96h, LmPK inh, Pf growth 48h)
O=C(Cn1cnc2c(oc3ccccc32)c1=O)NCc1ccccc1	none
COc1cc(/C=N/Nc2ccc(Cl)c(C(=O)O)c2)ccc1OC(=O)c1ccco1	Shiga inhibitor 68, Cycloheximide cs 37
COc1c(C)cccc1C(=O)NCc1ccc2c(c1)OCO2	Pf growth 96h inconclusive
O=C(NCC1CCCCC1)C1(CC2CC(c3ccc(Cl)cc3)=NO2)CCNCC1 (centres undefined)	Pf growth 96h inconclusive, Pf growth 48h inconclusive
COc1ccccc1C1=Nn2c(nnc2C2CCCCC2)SC1	Pf growth 48h inconclusive
CC(=O)[C@]1(O)Cc2c(O)c3c(c(O)c2[C@@H](O[C@H]2C[C@H](N)[C@H](O)[C@H](C)O2)C1)C(=O)c1ccccc1C3=O	Pf growth 96h 2.7µM, Pf growth 48h 3.8µM (no result: Shiga inhibitor, Cycloheximide cs, LmPK inh)
CCOc1ccc2ccc(OCC)c(/C=N/n3cnnc3)c2c1	Cycloheximide cs 9.4
O=C(CSc1nc2ccccc2[nH]1)Nc1ccc2c(c1)OCCO2	Cycloheximide cs 40.7
O=C(c1ccc(CN2CCOCC2)cc1)N1CCC(Cc2ccccc2)CC1	Pf growth 96h 2.9µM
CCC(=O)Nc1cccc(NC(=O)c2ccc3c(c2)OCO3)c1	Shiga inhibitor 61, Cycloheximide cs 19
COc1cccc(CNC(=O)CCCc2cn(C)c3ccccc23)c1	none (no result: Pf growth 48h)
Cc1nc(CCNC(=O)C2CCC(=O)N(Cc3ccc(Cl)cc3)C2)sc1C (centres undefined)	Pf growth 48h inconclusive
COC(=O)c1ccc(NC(=O)CSc2nncn2C)cc1	none
Cc1ccc(OCCCC(=O)Nc2ccccc2C(F)(F)F)cc1	none
CCOc1ccc(-c2nc(-c3cccnc3)no2)cc1	Shiga inhibitor 23.1, Cycloheximide cs 30.7, LmPK inh inconclusive
O=C(OCC#CCSc1nnc(-c2cccc3ccccc23)o1)c1ccco1	none
O=C(Nc1ccccn1)c1ccc(S(=O)(=O)N2CCCC2)cc1	none (no result: Shiga inhibitor, Cycloheximide cs, LmPK inh)
O=C(c1ccc(F)cc1)C(CCCCCC(CN1CCOCC1)C(=O)c1ccc(F)cc1)CN1CCOCC1 (centres undefined)	Pf growth 96h 9.3µM, Pf growth 48h inconclusive
FC(F)(F)c1cccc(N2CCN(C(=S)NCC3CCCO3)CC2)c1 (centres undefined)	Pf growth 48h inconclusive
Cc1ccc(S(=O)(=O)NCC2CCC(C(=O)NCc3cccnc3)CC2)cc1 (centres undefined)	Pf growth 48h inconclusive
O=C(CSc1nnc(-c2ccc(O)cc2)o1)Nc1ccccc1Br	Pf growth 96h inconclusive, Shiga inhibitor 75.7, Cycloheximide cs 28.1
CC(=O)c1ccc(S(=O)(=O)NCc2ccc(C(=O)NCC(c3ccccc3)N(C)C)cc2)cc1 (centres undefined)	Pf growth 96h inconclusive, Pf growth 48h 13µM
NC(N)=NC(=O)Cc1c(Cl)cccc1Cl	Pf growth 96h 1.9µM!, Pf growth 48h inconclusive

Bioassay records as filed in PubChem.
